# High-throughput results (PubChem)
# Mtb betalactam – beta-lactam sensitization of Mtb H37Rv | M. tuberculosis H37Rv growth with meropenem, percent inhibition | inhibition, % at 25 µM | actives 0.27% (n = 330,000) | AID 434955; call rule not given here;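 note: growth measured after seven days incubation then overnight dye step; 0% = bacteria only wells and 100% = bacteria with antibiotic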
# Sa RN4220 lethal – S. aureus RN4220 growth inhibition. OD600, 16 h. inhibition, % (concentration not given with the values). actives 0.33% (n = 330,000); in the data active = inhibition above about 85%;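 note: plate controls were untreated cells for no effect and reference antibiotic for full effect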
# CCHF vOTU inh – CCHFV vOTU protease inhibition | Pep-AMC fluorescence | inhibition, % at 11.5 µM | actives 0.55% (n = 370,000); in the data active = inhibition above about 30%; note: 0% = vehicle wells with enzyme and 100% = no enzyme wells
# MazEF act – MazEF (E. coli) toxin RNase activation; AID 504720; FAM/BHQ RNA-DNA oligo cleavage fluorescence, 5 h; actives 0.32% (n = 350,000); P0AE70; activation, % at 20 µM; in the data active = activation above about 50%
# Target sequence (P0AE70 whole entry, looked up): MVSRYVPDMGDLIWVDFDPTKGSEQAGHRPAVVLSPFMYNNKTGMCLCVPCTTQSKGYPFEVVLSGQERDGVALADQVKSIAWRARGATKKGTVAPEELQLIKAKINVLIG
# Sa ugtP lethal – compounds lethal to S. aureus RN4220 ugtP deletion mutant; OD600 growth, 16 h; growth inhibition, % (no concentration beside the values); actives 0.54% (n = 330,000); in the data active = growth inhibition above about 68%;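 note: plate controls were untreated wells for no effect and antibiotic for full effect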
# SARS 3CLpro inh – SARS-CoV 3CLpro protease inhibition | recombinant SARS-CoV 3CLpro, quenched FRET peptide cleavage | inhibition, % at 6 µM | AID 1706 | actives 0.14% (n = 290,000); in the data active = inhibition above about 12%
# * hit, by the source's call; ? = inconclusive; · = not tested or not shown; + = active, no number. A selection: hits, their analogues and other compounds. The true share with any hit is near 1.3%.
SMILES,Mtb betalactam,Sa RN4220 lethal,CCHF vOTU inh,MazEF act,Sa ugtP lethal,SARS 3CLpro inh
Cc1ccccc1C(=O)OC1C(Cc2ccccc2)NS(=O)(=O)C2CC3C=C[C@]12O3 (some centres not stated),·,10,·,·,14,·
CCOC(=O)C1=C2NC(=O)c3ccccc3N2C(=O)C1,-5,6,3,132*,9,4
CC(C)(C=NNC(=O)CSCc1ccc(Cl)cc1)CCC#N,·,-1,·,·,4,·
O=[N+]([O-])c1ccc(NN=Cc2cccc(O)c2)nc1,·,6,15,11,-14,·
COc1ccc(C(C)=NNc2nncc3ccccc23)cc1,·,3,·,·,5,·
COc1ccc(C=NNC(=O)C(C)n2nnc3ccccc32)cc1OC (configuration not stated),·,-2,·,·,-6,·
O=C(Nc1ccc(Br)c(C(F)(F)F)c1)c1ccc(C(F)(F)F)cc1,97,101*,15,5,99*,4
NC(=O)C1CC2(CC(c3cccc(NC(=O)C4CCC(=O)N4)c3)=NO2)CN1C(=O)c1ccccc1 (configuration not stated),·,4,·,·,3,·
CC(=O)c1ccc(N2CCN(C(=O)c3cc(-c4ccc5c(c4)OCO5)nc4ccccc34)CC2)cc1,12,-10,3,-14,101*,4
Cc1ccccc1S(=O)(=O)N1C(c2ccc(Cl)cc2)CC=C(C(=O)O)C1c1ccccc1 (configuration not stated),·,23,·,·,33,·
N#CC(c1cccc(Cl)c1)c1ccc2c(C(F)(F)F)cc(C(F)(F)F)nc2n1 (configuration not stated),75,97*,-3,13,97*,1
O=C(O)c1cc(N/N=C/c2ccc(N3CCOCC3)s2)ccc1Cl,0,·,31*,12,·,4
CCc1ccc2nc(N3C(=O)C(O)=C(C(=O)c4ccco4)C3c3cccs3)sc2c1 (configuration not stated),91,·,·,79*,·,0
CCc1nnc(NC(=O)CSc2ncnc3scc(-c4ccc(C)cc4)c23)s1,3,4,6,86*,1,0
CCOC(=O)C1C2COc3ccc(C)cc3C2N2C(=O)C(CO)NC(=O)[C@@]12C (some centres not stated),·,5,·,·,-3,·
N#CC(=NNc1cccc([N+](=O)[O-])c1)C(=O)c1ccc(Br)cc1,·,94*,·,·,89*,·
CCOc1cccc(-c2c(C(=O)NN=C(C)c3ccccn3)nnn2-c2nonc2N)c1,·,5,·,·,-17,·
COc1ccc(-c2nnc(NC(=O)c3cc(Cl)ccc3Cl)o2)cc1,92,7,6,0,100*,-1
N#C/C(=C/c1ccc(-c2ccc(S(N)(=O)=O)cc2)o1)C(=O)Nc1ccccc1,2,13,-3,101*,-2,6
COc1cccc(C2=CC(c3ccc(N(C)C)cc3)n3nnnc3N2)c1 (configuration not stated),5,-2,-3,182*,-18,1
CCC1CCCCN1S(=O)(=O)c1ccc(C(=O)Nc2nnc(-c3cccs3)o2)cc1 (configuration not stated),2,95*,·,-1,99*,3
CNC(=O)c1nnsc1S(=O)c1ccc(Cl)cc1 (configuration not stated),·,99*,2,11,100*,5
COC(=O)CCCC1=CC2=C(c3ccccc3)C(=O)C(C)(OC(=O)C3CCCC3)C(=O)C2=CN1CC1CC1 (configuration not stated),-7,6,10,-8,4,·
COc1ccc(C(C)=NNC(=O)CNC(=O)c2cccnc2)cc1OC,·,0,·,·,4,·
O=C(O)CC/C(=C\c1ccccc1[N+](=O)[O-])c1nc2ccccc2s1,-2,-7,-7,-8,9,-2
SMILES,Mtb betalactam,Sa RN4220 lethal,CCHF vOTU inh,MazEF act,Sa ugtP lethal,SARS 3CLpro inh
Oc1c(CN2CCc3ccccc3C2)cc(Cl)c2cccnc12,96,4,·,-12,-3,2
Cc1noc(C)c1COc1ccc(C(=O)N2CCN(c3cccc(Cl)c3)CC2)cc1,·,12,0,-1,-2,·
CC1NC(=O)NC1CCCCCC(=O)O (configuration not stated),·,8,·,·,-3,·
CCC1(C)OC(c2ccccc2)=C/C(=C/C=C2C(=O)NC(=O)NC2=O)O1 (configuration not stated),·,2,5,67*,-7,-7
COc1ccc(C2C=CCN(C(=O)C(Cc3ccccc3)NC(=O)OCC3c4ccccc4-c4ccccc43)CC(=O)N2Cc2ccc(F)cc2)cc1 (configuration not stated),·,9,·,·,13,·
O=C(NCCCSc1ccccc1)c1cc(Cl)ccc1O,15,93*,-26,-6,89*,4
O=C(NCc1ccccn1)C1(C(F)(F)F)CC(=CCCO)CCCO1 (configuration not stated),·,1,·,·,3,·
Cc1ccc(OCCn2c(C)c(/C=N/n3cnnc3)c3ccccc32)cc1,2,·,24,49,·,-4
CN1CCN(c2ccccc2C=NNC(=O)c2cccnc2)CC1,·,1,·,·,-1,·
O=C(CSc1nc2ccc(Cl)cc2[nH]1)c1ccc2c(c1)OCO2,5,6,-2,2,0,-4
O=[N+]([O-])c1ccc(Sc2cccc[n+]2[O-])c2nonc12,·,14,-16,104*,18,2
COC(=O)c1ccccc1NC(=O)C1CCCC1,-7,2,-14,2,3,1
COc1ccc(OC)c(-c2c3cc(O)c(=O)cc-3oc3cc(O)c(O)cc23)c1,24,·,·,+,·,-2
COc1cc([N+](=O)[O-])cc(C=NNC(=O)Cn2cncn2)c1O,·,3,·,·,2,·
COc1cccc(C2=NN(C(=O)c3cccs3)C(O)(C(F)(F)F)C2)c1 (configuration not stated),-5,91*,9,-5,74,6
O=c1c2cc(Br)ccc2nc(-c2ccc(Cl)cc2)n1O,87,99*,-11,1,99*,1
Oc1cc(Cl)ccc1Oc1ccc(Cl)cc1Cl,37,100*,-1,-27,100*,·
COc1cc(C=NN(C)c2ccccc2)cc(Cl)c1O,·,-3,·,·,-23,·
N#C/C(=C/C1=C(N2CCOCC2)C(=C/c2cccc([N+](=O)[O-])c2)/CC1)C(=O)Nc1ccccc1F,·,1,7,636*,-12,·
Fc1ccc(-c2cc(C(F)(F)C(F)F)[nH]n2)cc1,5,-1,0,9,86*,0
C=CCOc1ccc(/C=C2\SC(=S)N(NS(=O)(=O)c3ccc(C)cc3)C2=O)cc1,3,63,20,1,88*,9
COc1ccc(OCC(=O)NN=Cc2cccn2-c2cccc(C(=O)O)c2)cc1,·,5,·,·,9,·
